Activity calls are given as the source filed them. Unless noted, no rule for the calls is given here.
How the values were obtained:
[1] = circadian clock period modulators, cell-based, LOPAC library, luminescence reporter (AID 2774); details: circadian reporter cells, at 7 µM, actives lie on both sides;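 also: values are relative to mean of DMSO wells on each plate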
[2] = tested on: Hepatitis C virus NS3 helicase; experiment: HCV NS3 helicase inhibitors, primary screen, biochemical, fluorescence polarization, LOPAC1280 library (AID 687035; in the data active = inhibition above about 37%); details: Purified HCV NS3 helicase, Cy5-dT15 ssDNA binding fluorescence polarization; stronger effect = higher value; concentration not given here
[3] = Cy5 fluorescence quenching or enhancement artefacts, artefact control for HCV NS3 helicase inhibitor project, biochemical, LOPAC1280 (AID 687037); details: Cy5-DNA-NS3h complex fluorescence interference counterscreen
[4] = tested on: Aerobactin synthetase IucA (Klebsiella pneumoniae, hypervirulent); experiment: IucA enzyme inhibition, biochemical, LOPAC library, absorbance readout (AID 1346212); details: IucA enzyme assay, absorbance (OD) readout; stronger effect = lower value;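 tested at 8 µM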;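 also: 100% = no compound wells and 0% = no enzyme wells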
[5] = sensitizers of A549 cells to miR-34 induction, primary screen, imaging, A549 dox-inducible miR-34, nuclei and caspase counts (AID 1347080;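 active = compounds whose cell count with miR-34 switched on is under 0.7 times the count with it off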); details: A549 miR-34 inducible, Hoechst nuclei count, 48 h
[6] = phospholipid biosynthesis inhibitors in animal cells, primary screen, cell-based, LOPAC library, screen 4 (AID 1347384); details: phospholipid biosynthesis inhibition screen, at 10 µM
[7] = viability rescue of complex I mutant cybrids, primary screen, cell-based, galactose medium, ATP luminescence (AID 1645843;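 active = z-score of at least 1.8 in each of two replicates, scored against plate mean and spread of sample wells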;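 also: positive z means more ATP and so rescue of galactose-driven cybrid death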); details: complex I mutant cybrid cells, 72 h, stronger effect = higher value
[8] = measured here: relative caspase fold change +Dox/-Dox
[9] = measured here: total cells with miR-34 induction, stronger effect = lower value
[10] = measured here: total cells without miR-34 induction

Q: For `NC(=O)c1cc(N2CC2)c([N+](=O)[O-])cc1[N+](=O)[O-]`, which period change [1] is on record?
A: -0.165 h (inactive)

Q: And the inhibition [2]?
A: -2% (inactive)

Q: What about the fluorescence ratio (interference) [3] of the same molecule?
A: 1 (inactive)

Q: What about the remaining activity [4] of the same molecule?
A: 112% (inactive)

Q: And the fold change ([5]; stronger effect = lower value)?
A: 1.03 (inactive)

Q: And the fold change [5, 8]?
A: 1.9

Q: And the cell count [5, 9]?
A: 4350

Q: What about the cell count [5, 10] of the same molecule?
A: 4220

Q: And the outcome [6]?
A: inactive

Q: And the z-score [7]?
A: 0.09 (inactive)

Q: Which period change [1] does the source give for `CC(C)NC(C)Cc1ccc(I)cc1` (stereo not given) here?
A: 0.04 h (inactive)

Q: And the inhibition [2]?
A: -1% (inactive)

Q: What about the fluorescence ratio (interference) [3] of the same molecule?
A: 1 (inactive)

Q: And the remaining activity [4]?
A: 108% (inactive)

Q: And the fold change ([5]; stronger effect = lower value)?
A: 1.08 (inactive)

Q: And the fold change [5, 8]?
A: 0.905

Q: And the cell count [5, 9]?
A: 10800

Q: What about the cell count [5, 10] of the same molecule?
A: 10000

Q: What about the outcome [6] of the same molecule?
A: inactive

Q: What about the z-score [7] of the same molecule?
A: -0.22 (inactive)

Q: With `Cn1cnc(CCN)c1` as the molecule, how does the period change [1] read?
A: -0.12 h (inactive)

Q: And the inhibition [2]?
A: -3% (inactive)

Q: What about the fluorescence ratio (interference) [3] of the same molecule?
A: 1 (inactive)

Q: What about the remaining activity [4] of the same molecule?
A: 125% (inactive)

Q: And the fold change ([5]; stronger effect = lower value)?
A: 1.08 (inactive)

Q: What about the fold change [5, 8] of the same molecule?
A: 1.18

Q: And the cell count [5, 9]?
A: 11400

Q: And the cell count [5, 10]?
A: 10500

Q: What about the outcome [6] of the same molecule?
A: inactive

Q: What about the z-score [7] of the same molecule?
A: 0.51 (inactive)

Q: What does the source list for `O=C1C=CC(=O)C=C1`?
A: period change [1]: -0.065 h (inactive); inhibition [2]: 0% (inactive); fluorescence ratio (interference) [3]: 1 (inactive); remaining activity [4]: 109% (inactive); fold change ([5]; stronger effect = lower value): 1.02 (inactive); fold change [5, 8]: 1.65; cell count [5, 9]: 9760; cell count [5, 10]: 9540; outcome [6]: inactive; z-score [7]: 0.205 (inactive)

Q: Which results are given for `O=S1(=O)N(CCN2CC=C(c3c[nH]c4cc(F)ccc34)CC2)c2cccc3c2N1CCC3`?
A: period change [1]: 0.13 h (inactive); inhibition [2]: 0% (inactive); fluorescence ratio (interference) [3]: 1 (inactive); remaining activity [4]: 123% (inactive); fold change ([5]; stronger effect = lower value): 1.01 (inactive); fold change [5, 8]: 0.783; cell count [5, 9]: 5470; cell count [5, 10]: 5400; outcome [6]: inactive; z-score [7]: -1.29 (inactive)

Q: With `CCCN1CCC[C@H](c2cccc(O)c2)C1` as the molecule, how does the period change [1] read?
A: -0.035 h (inactive)

Q: What about the inhibition [2] of the same molecule?
A: -3% (inactive)

Q: And the fluorescence ratio (interference) [3]?
A: 1 (inactive)

Q: And the remaining activity [4]?
A: 98.7% (inactive)

Q: And the fold change ([5]; stronger effect = lower value)?
A: 1 (inactive)

Q: What about the fold change [5, 8] of the same molecule?
A: 1.94

Q: And the cell count [5, 9]?
A: 9710

Q: What about the cell count [5, 10] of the same molecule?
A: 9700

Q: And the outcome [6]?
A: inactive

Q: What about the z-score [7] of the same molecule?
A: 0.32 (inactive)

Q: For `Clc1cc(I)cc(Cl)c1NC1=NCCN1`, which period change [1] is on record?
A: 0.11 h (inactive)

Q: What about the inhibition [2] of the same molecule?
A: -6% (inactive)

Q: And the fluorescence ratio (interference) [3]?
A: 0.9 (inactive)

Q: What about the remaining activity [4] of the same molecule?
A: 117% (inactive)

Q: What about the fold change ([5]; stronger effect = lower value) of the same molecule?
A: 1.15 (inactive)

Q: What about the fold change [5, 8] of the same molecule?
A: 1.05

Q: And the cell count [5, 9]?
A: 11200

Q: And the cell count [5, 10]?
A: 9770

Q: What about the outcome [6] of the same molecule?
A: inactive

Q: What about the z-score [7] of the same molecule?
A: 0.175 (inactive)

Q: Which period change [1] does the source give for `CC(=O)[C@H]1CCC2C3CC[C@H]4C[C@H](O)CC[C@]4(C)C3CC[C@@]21C` (stereo not given in full) here?
A: -0.055 h (inactive)

Q: And the inhibition [2]?
A: 0% (inactive)

Q: And the fluorescence ratio (interference) [3]?
A: 1 (inactive)

Q: And the remaining activity [4]?
A: 95.7% (inactive)

Q: What about the fold change ([5]; stronger effect = lower value) of the same molecule?
A: 1.03 (inactive)

Q: And the fold change [5, 8]?
A: 0.981

Q: What about the cell count [5, 9] of the same molecule?
A: 10100

Q: And the cell count [5, 10]?
A: 9760

Q: And the outcome [6]?
A: inactive

Q: And the z-score [7]?
A: -0.6 (inactive)

Q: What does the source list for `OCc1cnc[nH]1`?
A: period change [1]: 0.065 h (inactive); inhibition [2]: 0% (inactive); fluorescence ratio (interference) [3]: 1 (inactive); remaining activity [4]: 102% (inactive); fold change ([5]; stronger effect = lower value): 0.96 (inactive); fold change [5, 8]: 1.56; cell count [5, 9]: 10400; cell count [5, 10]: 10800; outcome [6]: inactive; z-score [7]: 0.255 (inactive)

Q: Which period change [1] does the source give for `CN(N=O)c1ccc(O)c(O)c1` here?
A: -0.025 h (inactive)

Q: And the inhibition [2]?
A: 27% (inactive)

Q: And the fluorescence ratio (interference) [3]?
A: 0.9 (inactive)

Q: And the remaining activity [4]?
A: 85.2% (inactive)

Q: And the fold change ([5]; stronger effect = lower value)?
A: 1.13 (inactive)

Q: And the fold change [5, 8]?
A: 0.905

Q: And the cell count [5, 9]?
A: 9750

Q: What about the cell count [5, 10] of the same molecule?
A: 8640

Q: And the outcome [6]?
A: inactive

Q: And the z-score [7]?
A: 0.2 (inactive)

Q: Which results are given for `CCS(=O)(=O)Nc1cccc(C(=C2CCCCC2)c2cnc[nH]2)c1`?
A: period change [1]: 0.07 h (inactive); inhibition [2]: 0% (inactive); fluorescence ratio (interference) [3]: 1 (inactive); remaining activity [4]: 108% (inactive); fold change ([5]; stronger effect = lower value): 1.11 (inactive); fold change [5, 8]: 1.94; cell count [5, 9]: 8610; cell count [5, 10]: 7740; outcome [6]: inactive; z-score [7]: -0.125 (inactive)

Q: Which period change [1] does the source give for `CCCN1CCc2cc(O)cc3c2[C@H]1Cc1ccc(O)c(O)c1-3` here?
A: 0.415 h (inactive)

Q: What about the inhibition [2] of the same molecule?
A: 1% (inactive)

Q: What about the fluorescence ratio (interference) [3] of the same molecule?
A: 1 (inactive)

Q: What about the remaining activity [4] of the same molecule?
A: 99.8% (inactive)

Q: And the fold change ([5]; stronger effect = lower value)?
A: 0.922 (inactive)

Q: What about the fold change [5, 8] of the same molecule?
A: 1.32

Q: And the cell count [5, 9]?
A: 9400

Q: And the cell count [5, 10]?
A: 10200

Q: What about the outcome [6] of the same molecule?
A: inactive

Q: What about the z-score [7] of the same molecule?
A: -0.965 (inactive)

Q: For `Oc1ccc2c3c1O[C@H]1c4oc5ccccc5c4C[C@@]4(O)C(C2)N(CC2CC2)CCC314` (stereo not given in full), which period change [1] is on record?
A: 0.13 h (inactive)

Q: What about the inhibition [2] of the same molecule?
A: -1% (inactive)

Q: What about the fluorescence ratio (interference) [3] of the same molecule?
A: 1 (inactive)

Q: And the remaining activity [4]?
A: 97.5% (inactive)

Q: And the fold change ([5]; stronger effect = lower value)?
A: 1.1 (inactive)

Q: And the fold change [5, 8]?
A: 0.785

Q: And the cell count [5, 9]?
A: 10600

Q: What about the cell count [5, 10] of the same molecule?
A: 9610

Q: What about the outcome [6] of the same molecule?
A: inactive

Q: What about the z-score [7] of the same molecule?
A: -0.595 (inactive)

Q: Which period change [1] does the source give for `NCCCP(=O)(O)O` here?
A: 0.005 h (inactive)

Q: And the inhibition [2]?
A: -1% (inactive)

Q: What about the fluorescence ratio (interference) [3] of the same molecule?
A: 1 (inactive)

Q: What about the remaining activity [4] of the same molecule?
A: 111% (inactive)

Q: And the fold change ([5]; stronger effect = lower value)?
A: 0.943 (inactive)

Q: And the fold change [5, 8]?
A: 2.14

Q: And the cell count [5, 9]?
A: 9360

Q: What about the cell count [5, 10] of the same molecule?
A: 9930

Q: What about the outcome [6] of the same molecule?
A: inactive

Q: What about the z-score [7] of the same molecule?
A: 0.285 (inactive)

Q: Which results are given for `CCCN(CCC)[C@@H]1CCc2ccc(O)cc2C1`?
A: period change [1]: 0.12 h (inactive); inhibition [2]: 0% (inactive); fluorescence ratio (interference) [3]: 1.1 (inactive); remaining activity [4]: 125% (inactive); fold change ([5]; stronger effect = lower value): 0.992 (inactive); fold change [5, 8]: 1.38; cell count [5, 9]: 9820; cell count [5, 10]: 9900; outcome [6]: inactive; z-score [7]: -0.195 (inactive)

Q: Which period change [1] does the source give for `C#CCN[C@H](C)Cc1ccccc1` here?
A: -0.015 h (inactive)

Q: What about the inhibition [2] of the same molecule?
A: -2% (inactive)

Q: And the fluorescence ratio (interference) [3]?
A: 1 (inactive)

Q: And the remaining activity [4]?
A: 82% (inactive)

Q: And the fold change ([5]; stronger effect = lower value)?
A: 0.962 (inactive)

Q: What about the fold change [5, 8] of the same molecule?
A: 1.51

Q: And the cell count [5, 9]?
A: 9640

Q: And the cell count [5, 10]?
A: 10000

Q: And the outcome [6]?
A: inactive

Q: What about the z-score [7] of the same molecule?
A: 0.54 (inactive)

— PubChem BioAssay
